Among the data in PubChem BioAssay (NCI) are growth values, retold here.

Holding throughout (assay): NCI-60 one-dose screen, 48 h (100 = growth as untreated, 0 = no growth, -100 = all killed)
One test has as its system HCT-15 colon. As to conditions: 10 µM unless noted.
Another test relates to HT29 colon. The conditions noted are these: 10 µM unless noted.
The subject of a further test is SNB-75 CNS. As to conditions: 10 µM unless noted.
The subject of a further test is SNB-19 CNS. The conditions noted are these: 10 µM unless noted.
The subject of a further test is U251 CNS. As to conditions: 10 µM unless noted.
Another test has as its system PC-3 prostate. As to conditions: 10 µM unless noted.
The next test has as its system SK-MEL-5 melanoma. The conditions noted are these: 10 µM unless noted.
For another test, the system named is UACC-62 melanoma. The conditions noted are these: 10 µM unless noted.
The subject of the next test is LOX IMVI melanoma. As to conditions: 10 µM.
In another test the test system is SK-MEL-28 melanoma. The conditions noted are these: 10 µM unless noted.
A further test relates to SK-MEL-2 melanoma. The conditions noted are these: 10 µM unless noted.
Another test concerns EKVX NSCLC. The conditions noted are these: 10 µM unless noted.
A further test concerns SN12C renal. As to conditions: 10 µM unless noted.
The subject of another test is UO-31 renal. As to conditions: 10 µM unless noted.
The subject of the next test is TK-10 renal. As to conditions: 10 µM unless noted.
The subject of the next test is ACHN renal. The conditions noted are these: 10 µM unless noted.
The test system of a further test is A498 renal. As to conditions: 10 µM unless noted.
Another test relates to CCRF-CEM leukemia. The conditions noted are these: 10 µM unless noted.
The next test relates to MOLT-4 leukemia. As to conditions: 10 µM unless noted.

Each structure is given as a SMILES string. Compounds without any hit were thinned out: in the full panel of roughly 83,000, 20% have a hit.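 Values shown are percent growth following 48 h exposure of cells in 96-well plates to a single concentration of compound; below 10 was considered active.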 Values without a mark were called inactive. Calls of active or inactive are those of the source.

As to `CC(=O)[C@@]1(O)CC[C@H]2[C@@H]3CC[C@@H]4CC(=O)CC[C@]4(C)[C@H]3[C@@H](O)C[C@@]21C`, the growth in the test on HCT-15 colon is 103%; with HT29 colon it was 100%; in the test with SNB-75 CNS, 92.7%; in the test on SNB-19 CNS it was 103%; in the test with U251 CNS it was 94.8%; in the test on PC-3 prostate it was 86.1%. Further, the growth was 99.4% in the test on SK-MEL-5 melanoma; 94.7% in the test on UACC-62 melanoma; 96.7% with LOX IMVI melanoma; 99.4% in the test on SK-MEL-28 melanoma; 99.7% in the test on SK-MEL-2 melanoma; 88.9% in the test with EKVX NSCLC. For the same compound, the growth with SN12C renal was 95.4%; in the test with UO-31 renal, 91.7%; in the test on TK-10 renal, 97.2%; in the test with ACHN renal, 101%; in the test on A498 renal it was 88.6%; with CCRF-CEM leukemia, 94.1%. Moreover, the growth in the test with MOLT-4 leukemia is 94.5%.
For `COC(=O)c1ccc([N+](=O)[O-])c(C)c1`, the growth in the test with HCT-15 colon was 94.9%; in the test with HT29 colon it was 121%; with SNB-75 CNS, 88.4%; in the test on SNB-19 CNS, 119%; in the test with U251 CNS it was 101%; in the test on PC-3 prostate, 93.4%. For the same compound, the growth in the test on SK-MEL-5 melanoma is 109%; with UACC-62 melanoma, 107%; in the test with LOX IMVI melanoma, 107%; with SK-MEL-28 melanoma, 102%; in the test with SK-MEL-2 melanoma it was 116%; with EKVX NSCLC it was 109%. In addition, the growth in the test on SN12C renal was 109%; in the test with UO-31 renal, 79.9%; in the test on TK-10 renal, 128%; with ACHN renal it was 97.1%; in the test with A498 renal, 79.5%; with CCRF-CEM leukemia it was 4.56% (active). Moreover, in the test on MOLT-4 leukemia, the growth is 112%.
On to `CN(C)c1ccc2nc3ccc(=[N+](C)C)cc-3oc2c1`, for which the growth in the test on HCT-15 colon is 33.3%; in the test on HT29 colon, 33.2%; with SNB-75 CNS, 71.3%; in the test with SNB-19 CNS it was 14.2%; with U251 CNS, -29.1% (active); in the test on PC-3 prostate, 11.4%. Moreover, the growth in the test on SK-MEL-5 melanoma is 23.5%; in the test with UACC-62 melanoma, 39.5%; in the test on LOX IMVI melanoma, 12.2%; with SK-MEL-28 melanoma, 66.6%; in the test on SK-MEL-2 melanoma, 58.1%; in the test with EKVX NSCLC it was 29.8%. Further, the growth with SN12C renal is -39.7% (active); with UO-31 renal it was 65.1%; in the test on TK-10 renal, 70%; in the test on ACHN renal, 70.5%; with A498 renal, 94.8%; with MOLT-4 leukemia it was 4.76% (active).
Turning to `CC1(c2ccccc2)CO1` (stereo not drawn), the growth in the test on HCT-15 colon is 102%; in the test with HT29 colon, 112%; in the test with SNB-75 CNS, 89.9%; in the test with SNB-19 CNS it was 102%; in the test with U251 CNS, 97.6%; in the test with PC-3 prostate it was 104%. For the same compound, the growth was 105% in the test with SK-MEL-5 melanoma; 104% in the test with UACC-62 melanoma; 103% in the test on LOX IMVI melanoma; 105% in the test on SK-MEL-28 melanoma; 107% in the test on SK-MEL-2 melanoma; 111% in the test with EKVX NSCLC. Moreover, the growth is 107% with SN12C renal; 85.8% with UO-31 renal; 102% in the test with TK-10 renal; 102% in the test on ACHN renal; 131% with A498 renal; 97.7% in the test on CCRF-CEM leukemia. Besides, the growth in the test on MOLT-4 leukemia is 99.6%.
For the compound `O=C1C=C[C@H](O)[C@@]2(CO)O[C@@H]12`, the growth in the test on HCT-15 colon is 104%; in the test on HT29 colon, 53.9%; with SNB-75 CNS it was 81%; in the test on SNB-19 CNS, 100%; in the test with U251 CNS it was 91.4%; with PC-3 prostate, 82.3%. For the same compound, the growth in the test on SK-MEL-5 melanoma is 100%; in the test on UACC-62 melanoma it was 65.8%; in the test on LOX IMVI melanoma, 66.7%; in the test with SK-MEL-28 melanoma it was 42.1%; in the test on SK-MEL-2 melanoma, -12.4% (active); in the test on EKVX NSCLC, 72.4%. Further, the growth in the test on SN12C renal was 88.7%; in the test on UO-31 renal, 48.1%; in the test on TK-10 renal, 109%; with ACHN renal, 76.7%; with A498 renal, 101%; in the test on CCRF-CEM leukemia, -51% (active). In addition, the growth in the test with MOLT-4 leukemia is 26.9%.
As to `CCNC(=O)Oc1ccc[nH]c1=O`, the growth was 97.9% with HCT-15 colon; 109% with HT29 colon; 85.3% in the test on SNB-75 CNS; 98.8% in the test on SNB-19 CNS; 104% in the test on U251 CNS; 96.5% in the test on PC-3 prostate. Moreover, the growth with SK-MEL-5 melanoma is 95.2%; in the test on UACC-62 melanoma it was 96.1%; with LOX IMVI melanoma it was 99.1%; with SK-MEL-28 melanoma it was 125%; with SK-MEL-2 melanoma, 107%; in the test with EKVX NSCLC, 103%. The growth in the test on SN12C renal is 104%; in the test with UO-31 renal, 86.6%; with TK-10 renal, 110%; with ACHN renal it was 100%; in the test with A498 renal it was 116%; with CCRF-CEM leukemia, 99%.
As to `CC(=O)NNC(=S)N/C=C/c1c(C)ccc([N+](=O)[O-])c1[N+](=O)[O-]`, the growth with HCT-15 colon was 96.5%; in the test on HT29 colon it was 105%; with SNB-75 CNS, 88.5%; in the test on SNB-19 CNS, 113%; in the test with U251 CNS it was 112%; in the test with PC-3 prostate, 97.2%. The growth is 105% with SK-MEL-5 melanoma; 98.5% in the test with UACC-62 melanoma; 96% with LOX IMVI melanoma; 101% in the test with SK-MEL-28 melanoma; 92.3% in the test on SK-MEL-2 melanoma; 99.3% in the test with EKVX NSCLC. In addition, the growth in the test on SN12C renal was 96.2%; in the test with UO-31 renal, 92%; in the test on TK-10 renal it was 118%; in the test with ACHN renal, 98.1%; in the test with A498 renal it was 105%; with CCRF-CEM leukemia it was 99.9%. Moreover, the growth with MOLT-4 leukemia is 95.5%.
In the case of `O=C1CSc2ccccc2N1`, the growth in the test on HCT-15 colon is 118%; in the test on HT29 colon it was 100%; with SNB-75 CNS it was 76.2%; with SNB-19 CNS it was 96.3%; in the test with U251 CNS it was 96.7%; in the test on PC-3 prostate, 93.1%. Moreover, the growth is 109% in the test with SK-MEL-5 melanoma; 106% with UACC-62 melanoma; 88% in the test with LOX IMVI melanoma; 105% with SK-MEL-28 melanoma; 103% with SK-MEL-2 melanoma; 97% with EKVX NSCLC. Besides, the growth in the test on SN12C renal was 100%; in the test with UO-31 renal it was 69.2%; in the test with TK-10 renal, 105%; with ACHN renal, 110%; in the test with A498 renal, 97.2%; with CCRF-CEM leukemia, 96.6%. Moreover, the growth with MOLT-4 leukemia was 114%.
`O=C(O)C1CSC(c2ccccc2)N1` (stereo not drawn): the growth is 90.5% in the test with HCT-15 colon; 91.7% in the test on HT29 colon; 96.7% with SNB-75 CNS; 96.5% in the test with SNB-19 CNS; 105% in the test on U251 CNS; 92.6% in the test on PC-3 prostate. Also, the growth in the test on SK-MEL-5 melanoma is 101%; in the test on UACC-62 melanoma, 93%; in the test with LOX IMVI melanoma it was 102%; in the test on SK-MEL-28 melanoma, 99.6%; in the test on SK-MEL-2 melanoma it was 89.2%; in the test on EKVX NSCLC, 99.1%. Moreover, the growth in the test with SN12C renal was 93.2%; in the test on UO-31 renal it was 91.6%; with TK-10 renal, 95.6%; in the test with ACHN renal, 94.4%; in the test with A498 renal, 81%; in the test on MOLT-4 leukemia, 115%.
